# Assay outcomes from PubChem.
# TRPML1 ag: qHTS for Agonists of the Human Mucolipin Transient Receptor Potential 1 (TRPML1); activation, % (concentration not given with the values); TRPML1-expressing cells, Ca2+ dye fluorescence, FDSS; AID 624414, 2012; 410,000 compounds, 0.12% hits; Mucolipin-1 (Homo sapiens), Q9GZU1; in the data active = activation above about 50%; inconclusive = mostly about 30% to 49%; note: 0% is about no effect
#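 In this qHTS format, compounds were pin-transferred onto Ca8-dye-loaded TRPML1-DL cells induced with Tet overnight, and intracellular Ca2+ fluorescence was recorded kinetically for 110 s after a 10 s baseline. A subsequent 4uM final 54-4 (EC80) addition followed by a second 110 s read served as the antagonist phase.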
# TRHR agonist-1: qHTS for Small Molecule Agonists and Allosteric Enhancers of Human TRH Receptor: Primary Screen for Agonists | TRHR cells, calcium flux fluo-8, FDSS agonist mode | activation, % at 2 µM | 360,000 compounds, 0.18% hits | AID 493084, 2011; in the data active = activation above about 30%; note: 0% is about no effect
#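 Steps: seed TRHR cells overnight; add fluo-8 no-wash Ca dye, RT 30 min–1.5 h; record 10 s baseline; pin-transfer compounds; monitor fluorescence 1 cycle/s for the agonist window. Calcium increases flag candidate agonists.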
# TRPML1 inh: qHTS for Inhibitors of the Human Mucolipin Transient Receptor Potential 1 (TRPML1) | Mucolipin-1 (Homo sapiens), Q9GZU1 | TRPML1-inducible cells, Ca2+ dye fluorescence, FDSS; active compounds read low; inhibition of EC80 agonist-evoked calcium signal | activity change, negative = inhibition, % (test concentration not listed) | 390,000 compounds, 0.02% hits | AID 624415, 2012; in the data active = activity change below about -50%; inconclusive = between about -30% and that limit;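 note: stimulus is agonist 54-4 at its EC80 concentration; % is set by controls: 0 for no effect and ±100 for the full control effect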
#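 Calcium fluorescence in TRPML1-DL cells induced overnight with Tet: a 110 s read after compound pin addition, then a 110 s antagonist read after challenge with 54-4 at 4 uM final (EC80).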
# TRHR enhancer-1: qHTS for Small Molecule Agonists and Allosteric Enhancers of Human TRH Receptor: Primary Screen for Enhancers; enhancement, % at 2 µM; Thyrotropin-releasing hormone receptor (Homo sapiens), P34981; 360,000 compounds, 0.66% hits; TRHR cells, fluo-8 calcium fluorescence, EC20 TRH enhancement; AID 493056, 2011; in the data active = enhancement above about 30%; note: 0% is about no effect
#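 Enhancer read-out: after compound pinning and an initial kinetic agonist-mode read, an EC20 of TRH (10 nM final) was injected and fluo-8 calcium signal (Ex 480/Em 530) followed at 1 s/cycle for 100 cycles in TRHR-expressing cells.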
# TRPV1 PAM: HTS Assay for Compounds that Act as Potentiators of the Vanilloid Receptor 1; TRPV1-expressing cells, Fluo-8 calcium influx, capsaicin EC20 potentiation; 320,000 compounds, 0.02% hits; potentiation, % at 8.33 µM; Transient receptor potential cation channel subfamily V member 1 (Homo sapiens), Q8NER1; in the data active = potentiation above about 80%; inconclusive = between about 30% and that limit; note: 0% is about no effect
# Target sequence (Q8NER1 whole entry, looked up): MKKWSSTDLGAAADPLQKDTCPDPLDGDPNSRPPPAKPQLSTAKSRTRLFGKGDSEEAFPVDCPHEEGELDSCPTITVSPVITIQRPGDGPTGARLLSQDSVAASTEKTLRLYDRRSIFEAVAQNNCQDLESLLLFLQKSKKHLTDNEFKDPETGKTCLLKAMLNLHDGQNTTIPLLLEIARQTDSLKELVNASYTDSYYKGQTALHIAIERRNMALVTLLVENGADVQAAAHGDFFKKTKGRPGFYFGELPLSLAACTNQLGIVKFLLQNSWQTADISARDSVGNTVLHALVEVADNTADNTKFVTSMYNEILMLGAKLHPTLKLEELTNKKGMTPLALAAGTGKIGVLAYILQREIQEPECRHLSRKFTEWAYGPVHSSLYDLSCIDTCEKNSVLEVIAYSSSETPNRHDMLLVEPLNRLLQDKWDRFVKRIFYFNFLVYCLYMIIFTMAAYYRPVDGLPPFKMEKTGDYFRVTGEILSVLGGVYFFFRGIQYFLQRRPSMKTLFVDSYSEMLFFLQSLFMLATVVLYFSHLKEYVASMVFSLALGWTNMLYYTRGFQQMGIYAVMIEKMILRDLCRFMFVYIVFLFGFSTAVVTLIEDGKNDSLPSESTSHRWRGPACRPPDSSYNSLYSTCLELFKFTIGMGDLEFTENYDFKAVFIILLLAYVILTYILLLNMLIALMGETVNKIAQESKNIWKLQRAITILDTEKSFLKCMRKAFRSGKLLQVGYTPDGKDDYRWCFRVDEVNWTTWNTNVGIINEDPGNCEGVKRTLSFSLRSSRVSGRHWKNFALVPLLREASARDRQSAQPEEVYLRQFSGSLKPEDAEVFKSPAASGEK
#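 Fluo-8 calcium influx in TRPV1-expressing cells, kinetic read (ex 480/em 520 nm). Compound added and read 3 min for agonist activity, followed by capsaicin at EC20 final and 2 min further read for enhancement.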
# TRPV1 agonist: HTS Assay for Compounds that Act as Agonists of the Vanilloid Receptor 1. Transient receptor potential cation channel subfamily V member 1 (Homo sapiens), Q8NER1. TRPV1-expressing cells, Fluo-8 calcium influx, agonist mode. activation, % at 8.33 µM. 320,000 compounds, 0.19% hits; in the data active = activation above about 80%; inconclusive = between about 30% and that limit; note: 0% is about no effect
#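 TRPV1-expressing cells were cultured overnight at 35.5C and loaded with Fluo-8 calcium dye for 40 to 90 min at room temperature. After a 10 s baseline, compound was added and calcium influx was read kinetically for 3 min (ex 480/em 520 nm).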
# TRHR enhancer-2: qHTS for Small Molecule Agonists and Allosteric Enhancers of Human TRH Receptor: Confirmation Screen for Enhancers | 970 tested, under 10 active | activity change, negative = inhibition, % at 46.1 µM | TRH receptor cell assay, enhancer confirmation qHTS | shares compounds with TRHR enhancer-1 | AID 493076, 2011;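 note: compound effect scored on response to added TRH at EC20 of 10 nM; 0% is about no effect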
# TRHR agonist-2: qHTS for Small Molecule Agonists and Allosteric Enhancers of Human TRH Receptor: Confirmation Screen for Agonists. shares compounds with TRHR enhancer-1. TRHR-expressing cells, agonist activation read-out. Potency, µM (series often up to 46.1 µM), inactives show at the top dose activation, most hits filed as activators. 970 compounds, 8% hits; note: potency is the fitted concentration of half-maximal effect; 0% is about no effect; nearly all actives have a fitted effect of over 75% in size
# * = called active by the depositor; ? = inconclusive; · = not tested or not shown. Hits are enriched below; roughly 0.99% of the tested compounds scored in any of these assays. Unless noted, calls come from the whole dose curve; as a rule, active = well fitted curve in the direction sought with a large enough effect; inconclusive = small, poorly fitted or top-dose-only effect, or another doubt; inactive = no such curve, though single readings can be large; an effect the other way counts as inactive or inconclusive.
SMILES,TRPML1 ag,TRHR agonist-1,TRPML1 inh,TRHR enhancer-1,TRPV1 PAM,TRPV1 agonist,TRHR enhancer-2,TRHR agonist-2
Cc1ccc(NC(=O)[C@@H]2CCC(=O)N2C2OC(=O)c3ccccc32)cc1Cl (some centres not stated),·,0,·,68*,-11,-4,-5,7%
C/C(=N/Nc1ccc([N+](=O)[O-])cc1)c1c[nH]c2ccccc12,?,35*,-3,0,8,11,-4,?
CCCCCCC[n+]1ccc(/C=C/c2c(C)[nH]c3ccccc23)c2ccccc21,3,·,·,·,·,·,·,·
COc1ccc(C2(CNC(=O)C(=O)Nc3ccccc3C)CCCC2)cc1OC,3,0,12,0,·,·,·,·
O=C1c2ccccc2-c2onc3ccc(N4CCCC4)c1c23,?,54*,33,-13,-8,?,5,?
C/C(=N\NC(=O)c1ccc(Cn2cc(Br)cn2)o1)c1ccc(NC(=O)c2ccoc2C)cc1,-1,0,23,61*,-1,-10,10,8%
Cc1cc(C)n(-c2nc3nonc3nc2-n2nc(C)cc2C)n1,0,0,20,54*,-3,-1,-4,4%
COc1ccc(CN2COc3ccc4c(-c5ccccc5)cc(=O)oc4c3C2)cc1,1,-1,-13,0,·,·,·,·
COc1ccc(C(C)=O)cc1COC(=O)Cc1cc(OC)c(OC)c(OC)c1,-1,29,-6,-3,0,2,-4,-1%
COc1ccc(CCNC(=O)CN2CCOc3ccccc32)cc1OC,0,0,12,58*,-2,-2,1,0%
Cc1cccc(-c2nc3scc(CCNS(=O)(=O)c4ccc5c(c4)OCCO5)n3n2)c1,5,0,6,-2,·,·,·,·
CSc1ccc(CNC(=O)c2cc3cc(S(=O)(=O)N4CCCCC4)ccc3n2C)cc1,2,1,-11,9,·,·,·,·
COC(=O)C1=C(C)N(c2ccc(OC)cc2)C(C)=C(C(=O)OC)C1c1ccc(OC)cc1,2,0,35,41*,-20,7,-5,-1%
C=CCn1c(=O)n(C(=O)OCC)c2cc(Br)ccc21,1,1,-1,66*,-1,?,-7,1%
CC(=O)c1ccc(C(=O)Nc2ccc3c(c2)C(=O)NC3=O)cc1,-1,0,-10,-1,?,9,·,·
O=C(Cn1cnc2c(nnn2Cc2ccccc2)c1=O)N1CCN(c2ccccc2)CC1,0,-1,-3,89*,-2,4,-4,0%
O=C(N/N=C/c1cccc(Oc2ccccc2)c1)c1cccc(O)c1,0,-1,13,-7,-14,?,·,·
CCNc1nc(NCC)n2c(SCC(=O)Nc3ccc(C)c(C)c3)nnc2n1,3,0,17,45*,12,-14,14,4%
Cc1ccccc1NC(=O)CN1CCOCC1,-1,0,34,56*,-1,0,14,0%
